Laboratory results from PubChem BioAssay (EPA / NIEHS).
Active and inactive are the calls of the source. Rule for the calls: active = hit-call score of the fitted dose curve at least 0.9, where 1 is the maximum; inactive = score below 0.9.

Legend:
Conditions in all cases: mRNA level, 48 h; actives raise or lower the signal
[1] = read-out: Alkaline Phosphatase, Placental (ALPP) gene, ALPP (gene 250); assay: LTEA_HepaRG_ALPP: Life Technologies and Expression Analysis (LTEA) Assay for Alkaline Phosphatase, Placental (ALPP) gene using HepaRG (AID 2283468);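 for AC50: differentiated human HepaRG liver cells in serum-free induction medium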
Procedure, shortened: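 HepaRG, 48 h plating then 48 h dosing, serum-free induction medium, 0.5% DMSO. 8 conc, half-log, max 100 uM, duplicates. Endpoint: ALPP transcript by qRT-PCR, housekeeping-normalized; gain or loss fitted vs DMSO.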

[2] = read-out: Bcl-2 (BAD) gene, BAD (gene 572); assay: LTEA_HepaRG_BAD: Life Technologies and Expression Analysis (LTEA) Assay for Bcl-2 (BAD) gene using HepaRG (AID 2283469)
Procedure, shortened: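 Read-out: qRT-PCR of BAD mRNA, normalized to three housekeeping genes. Human HepaRG cultures got 48 h chemical exposure in 0.5% DMSO, duplicate eight-point half-log series topping at 100 uM. Gain or loss of signal fitted versus DMSO vehicle.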

[3] = read-out: Bcl-2 (BAX) gene, BAX (gene 581); assay: LTEA_HepaRG_BAX: Life Technologies and Expression Analysis (LTEA) Assay for Bcl-2 (BAX) gene using HepaRG (AID 2283470)
Procedure, shortened: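 Gene expression measured by Fluidigm qRT-PCR with three housekeeping genes for normalisation. HepaRG cells, plated 48 h beforehand, treated 48 h at up to 100 uM (8-point, half-log) in 0.5% DMSO. Bidirectional fitting versus DMSO.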

[4] = read-out: adenosine kinase (ADK) gene, ADK (gene 132); assay: LTEA_HepaRG_ADK: Life Technologies and Expression Analysis (LTEA) Assay for adenosine kinase (ADK) gene using HepaRG (AID 2283471)
Procedure, shortened: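 Differentiated HepaRG cells dosed 48 h in serum-free induction medium, 0.5% DMSO vehicle, eight half-log concentrations from 100 uM, in duplicate. ADK mRNA by TaqMan qRT-PCR normalised to ACTB, GAPDH, POLR2A; bidirectional fit versus DMSO.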

[5] = read-out: Alpha-fetoprotein (AFP) gene, AFP (gene 174); assay: LTEA_HepaRG_AFP: Life Technologies and Expression Analysis (LTEA) Assay for Alpha-fetoprotein (AFP) gene using HepaRG (AID 2283472)
Procedure, shortened: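 AFP transcript measured by TaqMan qRT-PCR with three housekeeping genes for normalization, after 48 h chemical treatment of HepaRG cells (top 100 uM, half-log steps, 0.5% DMSO). Gain or loss fitted against vehicle.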

BCL2L11 (gene 10018) = assay: LTEA_HepaRG_BCL2L11: Life Technologies and Expression Analysis (LTEA) Assay for Bcl-2 (BCL2L11) gene using HepaRG (AID 2283473)
Procedure, shortened: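 Read-out is BCL2L11 transcript level by qRT-PCR, normalized to three housekeeping genes and fitted bidirectionally against 0.5% DMSO vehicle. HepaRG cells received chemicals for 48 h in serum-free induction medium, 100 uM down in half-log dilutions.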

[6] = read-out: Apolipoprotein A-V (APOA5) gene, APOA5 (gene 116519); assay: LTEA_HepaRG_APOA5: Life Technologies and Expression Analysis (LTEA) Assay for Apolipoprotein A-V (APOA5) gene using HepaRG (AID 2283474)
Procedure, shortened: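 Readout is APOA5 transcript level by qRT-PCR on Fluidigm dynamic arrays, normalized to three housekeeping genes. HepaRG cultures received chemicals for 48 h at up to 100 uM (half-log steps, 0.5% DMSO), with gain or loss scored relative to DMSO.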

[7] = read-out: Apoptosis regulator Bcl-2 (Homo sapiens) (UniProt P10415); assay: LTEA_HepaRG_BCL2: Life Technologies and Expression Analysis (LTEA) Assay for Bcl-2 gene using HepaRG (AID 2283475)
Procedure, shortened: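 qRT-PCR of BCL2 transcript, normalized to three housekeeping genes (ACTB, GAPDH, POLR2A), after 48 h chemical exposure of HepaRG cells; concentrations top 100 uM with half-log dilutions, 0.5% DMSO vehicle, duplicates; changes up or down fitted relative to vehicle.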

[8] = read-out: Bcl-2 (BID) gene, BID (gene 637); assay: LTEA_HepaRG_BID: Life Technologies and Expression Analysis (LTEA) Assay for Bcl-2 (BID) gene using HepaRG (AID 2283476)
Procedure, shortened: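 Duplicate 48 h treatments of HepaRG cells in serum-free induction medium spanned 100 uM downward in half-log steps, 0.5% DMSO. Transcript change quantified by qRT-PCR against three housekeeping genes, fitted up or down versus DMSO.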

Caspase-3 (Homo sapiens) = Caspase-3 (Homo sapiens) (UniProt P42574); assay: LTEA_HepaRG_CASP3: Life Technologies and Expression Analysis (LTEA) Assay for cysteine-aspartic acid protease (CASP3) using HepaRG (AID 2283477)
Procedure, shortened: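 Read-out is CASP3 mRNA level by TaqMan qRT-PCR in human HepaRG cells after 48 h chemical exposure. Eight half-log concentrations topping at 100 uM were tested in 0.5% DMSO; gain or loss was fitted relative to DMSO.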

Sequence of Apoptosis regulator Bcl-2 (Homo sapiens) (P10415 whole entry, looked up): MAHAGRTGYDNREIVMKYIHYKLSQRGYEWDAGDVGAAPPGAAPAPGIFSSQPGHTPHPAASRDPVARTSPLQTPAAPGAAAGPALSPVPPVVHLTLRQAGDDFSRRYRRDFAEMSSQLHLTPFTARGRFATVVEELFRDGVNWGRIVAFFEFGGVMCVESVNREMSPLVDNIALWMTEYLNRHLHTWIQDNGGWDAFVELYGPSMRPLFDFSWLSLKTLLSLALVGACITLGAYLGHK
Sequence of Caspase-3 (Homo sapiens) (P42574 whole entry, looked up): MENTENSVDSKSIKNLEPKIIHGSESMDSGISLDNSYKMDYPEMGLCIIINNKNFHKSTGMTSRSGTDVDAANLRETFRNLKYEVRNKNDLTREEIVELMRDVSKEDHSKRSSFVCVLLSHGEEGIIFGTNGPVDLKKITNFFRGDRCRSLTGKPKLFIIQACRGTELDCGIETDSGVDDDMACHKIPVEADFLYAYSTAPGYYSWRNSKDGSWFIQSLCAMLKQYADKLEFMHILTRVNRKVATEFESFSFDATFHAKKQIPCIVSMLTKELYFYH

Compound	outcome [1]	outcome [2]	outcome [3]	outcome [4]	outcome [5]	outcome (BCL2L11 (gene 10018))	outcome [6]	outcome [7]	outcome [8]	outcome (Caspase-3 (Homo sapiens))	AC50 [1]	AC50 [5]	AC50 (BCL2L11 (gene 10018))	AC50 [6]	AC50 [7]	AC50 (Caspase-3 (Homo sapiens))	AC50 [4]	AC50 [2]	AC50 [8]
COCc1nnc(-c2ccc[n+]([O-])c2)n1-c1c(Cl)c(Cl)cc2[nH]c(=O)c(=O)[nH]c12	inactive	inactive	inactive	inactive	inactive	inactive	inactive	inactive	inactive	inactive									
CCCCCCCCN(C)C	inactive	inactive	inactive	inactive	inactive	inactive	inactive	inactive	inactive	inactive									
Cc1nccn1-c1ccc(Sc2cccc(C3(C(N)=O)CCOCC3)c2)cc1		inactive	inactive						inactive		5.09 µM (active)	13.4 µM (active)	3.37 µM (active)	11.3 µM (active)	7.26 µM (active)	2.48 µM (active)			
O=C(NO)C1(NS(=O)(=O)c2ccc(Oc3ccc(F)cc3)cc2)CCOCC1		inactive	inactive	inactive		inactive	inactive	inactive	inactive		60.9 µM (active)	70.2 µM (active)				50 µM (active)			
CCCOc1ccc(S(=O)(=O)N2CCN(CC)CC2)cc1-c1nc2c(CC)n(Cc3ccccn3)nc2c(=O)[nH]1		inactive	inactive	inactive		inactive	inactive	inactive	inactive	inactive	50 µM (active)	26.9 µM (active)							
Cc1ncc([C@@H](CCCCCCc2ccc3c(n2)NCCC3)CC(=O)O)cn1	inactive	inactive	inactive	inactive	inactive	inactive	inactive	inactive	inactive	inactive									
CC(=O)c1ccccc1	inactive	inactive	inactive	inactive	inactive	inactive	inactive	inactive	inactive	inactive									
C=CCc1cc(S(=O)(=O)c2ccc(O)c(CC=C)c2)ccc1O		inactive	inactive	inactive		inactive		inactive	inactive	inactive	50 µM (active)	79.1 µM (active)		89 µM (active)					
Cc1nc(-c2ccccn2)ncc1C(=O)Nn1cc(C)c2cc(F)ccc21		inactive	inactive	inactive		inactive		inactive	inactive	inactive	82.3 µM (active)	50 µM (active)		80.6 µM (active)					
c1ccc2c(c1)-c1cccc3c1c-2cc1ccccc13	inactive	inactive	inactive						inactive			17.2 µM (active)	12.5 µM (active)	13.4 µM (active)	6 µM (active)	13.5 µM (active)	12.3 µM (active)		
CCCCCCCCCC	inactive	inactive	inactive	inactive	inactive	inactive	inactive	inactive	inactive	inactive									
CCCCCCCCCCCCCCO	inactive	inactive	inactive		inactive	inactive	inactive	inactive	inactive	inactive									
C[C@@H](Oc1ccc(CNC(=O)c2cccnc2Oc2ccc3c(c2)OCO3)c(F)c1)C(=O)O	inactive	inactive	inactive	inactive	inactive	inactive	inactive	inactive	inactive	inactive									
O=C(O)[C@H](O)[C@@H](O)C(=O)O	inactive	inactive	inactive	inactive	inactive	inactive	inactive	inactive	inactive	inactive									
CCCCC(CC)C(=O)OCCOCCOCCOC(=O)C(CC)CCCC (centres undefined)	inactive	inactive	inactive	inactive	inactive	inactive	inactive	inactive	inactive	inactive									
CCCCCCCC1CCC(=O)O1 (centres undefined)	inactive	inactive	inactive		inactive	inactive	inactive	inactive	inactive	inactive									
c1ccc2ncccc2c1	inactive	inactive	inactive		inactive	inactive	inactive	inactive	inactive	inactive									

Compound	outcome [1]	outcome [2]	outcome [3]	outcome [4]	outcome [5]	outcome (BCL2L11 (gene 10018))	outcome [6]	outcome [7]	outcome [8]	outcome (Caspase-3 (Homo sapiens))	AC50 [1]	AC50 [5]	AC50 (BCL2L11 (gene 10018))	AC50 [6]	AC50 [7]	AC50 (Caspase-3 (Homo sapiens))	AC50 [4]	AC50 [2]	AC50 [8]
C=CN1CCCC1=O	inactive	inactive	inactive	inactive	inactive	inactive	inactive	inactive	inactive	inactive									
CCCCCCCCCCCCCCCCOS(=O)(=O)O	inactive	inactive	inactive	inactive		inactive	inactive	inactive	inactive	inactive		41.2 µM (active)							
O=S1(=O)CCCO1	inactive	inactive	inactive		inactive	inactive	inactive	inactive	inactive	inactive									
NC(=O)NN=Cc1ccc([N+](=O)[O-])o1			inactive	inactive	inactive	inactive	inactive	inactive		inactive	0.468 µM (active)							0.381 µM (active)	0.267 µM (active)
O=C(O)c1cccc(C(=O)O)c1	inactive	inactive	inactive	inactive	inactive	inactive	inactive	inactive	inactive	inactive									
O=S(=O)(O)c1ccc(N=Nc2c(O)ccc3cc(S(=O)(=O)O)ccc23)cc1	inactive	inactive	inactive	inactive	inactive	inactive	inactive	inactive	inactive	inactive									
CC(C)CCCCCCOC(=O)C1CCCCC1C(=O)OCCCCCCC(C)C (centres undefined)		inactive	inactive		inactive	inactive		inactive			0.00316 µM (active)			0.00316 µM (active)		0.00316 µM (active)	0.00316 µM (active)		0.00316 µM (active)
CCOC(N)=O	inactive	inactive	inactive	inactive	inactive	inactive	inactive	inactive	inactive	inactive									
OC[C@H]1O[C@@](CO)(O[C@H]2O[C@H](CO)[C@@H](O)[C@H](O)[C@H]2O)[C@@H](O)[C@@H]1O	inactive	inactive	inactive	inactive	inactive	inactive	inactive	inactive	inactive	inactive									
c1ccc2cc3ccccc3cc2c1	inactive	inactive	inactive	inactive	inactive	inactive	inactive	inactive	inactive	inactive									
O=C(O)c1cccc(C[C@@H]2COc3ccc(OCc4nc5cc(F)ccc5s4)cc3[C@@H]2O)c1		inactive	inactive	inactive		inactive		inactive	inactive	inactive	80 µM (active)	68.7 µM (active)		81.1 µM (active)					
CC[C@H](C)C(=O)O[C@H]1C[C@H](O)C=C2C=C[C@H](C)[C@H](CC[C@@H](O)C[C@@H](O)CC(=O)O)[C@H]21	inactive	inactive	inactive	inactive	inactive	inactive	inactive	inactive	inactive	inactive									
CCOc1ccc2[nH]cc(C(=O)NCc3ccccc3)c(=O)c2n1	inactive	inactive	inactive			inactive	inactive		inactive	inactive		81.3 µM (active)			0.662 µM (active)				
NC(=O)N1c2ccccc2C=Cc2ccccc21	inactive	inactive	inactive	inactive	inactive	inactive	inactive	inactive	inactive	inactive									
CCCc1ccccc1	inactive	inactive	inactive	inactive	inactive	inactive	inactive	inactive	inactive	inactive									
CCc1cccc(CC)c1N	inactive	inactive	inactive	inactive	inactive	inactive	inactive	inactive	inactive	inactive									
